GLP-1R inv ag: GLP-1 receptor (human) inverse agonism; P43220; Potency, µM (highest dose often 38.3 µM), for inactives: at the top dose activity change, negative = inhibition, most hits filed as inhibitors; HEK293 GLP-1R CRE-luciferase, luminescence, 24 h; GLP-1R form is constitutively active; actives 1.6% (n = 410,000); also: % is scaled to controls: 0 for no effect and ±100 for the full control effect; nearly all actives have a fitted effect of over 55% in size
Target sequence (P43220 whole entry, looked up): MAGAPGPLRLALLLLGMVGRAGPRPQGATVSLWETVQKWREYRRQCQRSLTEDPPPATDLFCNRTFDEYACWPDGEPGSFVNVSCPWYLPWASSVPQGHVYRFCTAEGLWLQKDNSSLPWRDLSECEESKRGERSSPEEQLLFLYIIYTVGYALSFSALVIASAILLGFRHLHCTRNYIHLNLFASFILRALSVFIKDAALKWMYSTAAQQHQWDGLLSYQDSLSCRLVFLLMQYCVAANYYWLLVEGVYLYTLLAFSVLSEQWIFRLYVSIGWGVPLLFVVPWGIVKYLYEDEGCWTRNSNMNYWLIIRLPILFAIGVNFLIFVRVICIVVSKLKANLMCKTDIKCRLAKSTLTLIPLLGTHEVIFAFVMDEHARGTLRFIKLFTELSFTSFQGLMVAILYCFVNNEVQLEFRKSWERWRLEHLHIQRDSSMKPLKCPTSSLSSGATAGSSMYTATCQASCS
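Stable HEK293 clone (constitutively active GLP-1R + cAMP-response luciferase); 200 cells/uL plated, 12 h pre-culture, compound 24 hr, 37 deg C/5% CO2; detection reagent 12 min RT; luminescence.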
S2 tox: reduces viability in counter-screen for ATXN expression inhibitors | S2 cells (HEK-293 line with an ATXN2-luciferase reporter) viability, CellTiter-Fluor protease fluorescence, 24 h | Potency, µM (top dose mostly 56.7 µM), usual class: cytotoxic | actives 0.49% (n = 400,000) | AID 651635; also: nearly all actives have a fitted effect of over 40% in size
HepG2 tox: counter-screen for TGF-b inhibitors: cytotoxicity in HepG2 cells; HepG2 CAGA-GFP viability, ATP luminescence, 18 h; Potency, µM (top dose mostly 46.1 µM), for the others: top-dose activity change, negative = cytotoxicity, usual class: cytotoxic; actives 0.76% (n = 410,000)
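CellTiter-Glo luminescence gave cytotoxicity after 18 hours at 37 degrees C. The cells were HepG2 CAGA-GFP in 1% FBS DMEM, stimulated with 500 pg/mL TGF-beta after compound addition. %Activity was normalised to no-cell wells (complete cell-killing) and DMSO (no toxicity), and curves were fitted and classified.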
TGFb inhibitor: blocks TGF-b signaling; HepG2 CAGA-GFP TGF-b/SMAD3 reporter, GFP fluorescence, 18 h; TGF-beta stimulated, 500 pg/mL final; Potency, µM (highest dose often 46.1 µM), for inactives: at the highest dose activity, negative = inhibition, usual class: inhibitors; actives 1.2% (n = 410,000); also: % is scaled to controls: 0 for no effect and ±100 for the full control effect; nearly all actives have a fitted effect of over 65% in size
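TGF-beta reporter screen: HEPG2 CAGA-GFP, 1% FBS, 500 pg/mL TGF-beta final, 18 h; per-cell GFP summed per well; curves fitted and categorized by class.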
GLP-1R agonist: activates the human GLP-1 receptor; actives 0.007% (n = 380,000); Potency, µM (series often up to 45.6 µM), inactives show at the highest dose activation, hits mostly activators; AID 624172; HEK293 GLP-1R CRE-luciferase, luminescence, 4-6 h; cells express a hypersensitive GLP-1R form; also: % of control where 0% means no effect
ATXN2 expr inh: reduces ATXN2 reporter expression in HEK-293 cells; HEK-293 ATXN2-luciferase reporter, luminescence, 24 h; Potency, µM (doses to about 57 µM), for inactives: at the top dose activity change, negative = inhibition, most hits filed as inhibitors; actives 0.72% (n = 360,000); AID 1745845; also: % is scaled to controls: 0 for no effect and ±100 for the full control effect; nearly all actives have a fitted effect of over 55% in size
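ATXN2-luciferase reporter cells (luciferase flanked by upstream and downstream ATXN2 gene portions) were treated 24 h at 37 °C with compounds at up to 57 uM. SteadyGlo luminescence gave expression; GF-AFC fluorescence gave viability.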
* marks the source's active call; other numbers are inactive results; i = inactive; ? = inconclusive; / = no result shown; [ ] = dose if it differs, or a comment. This is a sample that favours compounds with a hit; in the whole collection about 3.7% have one here. Calls follow the shape of the dose curve; as a rule, active = well fitted curve in the direction sought with a large enough effect; inconclusive = small, poorly fitted or top-dose-only effect, or another doubt; inactive = no such curve, though single readings can be large; an effect the other way counts as inactive or inconclusive. Potency is read from the fitted curve at half-maximal effect.

SMILES	GLP-1R inv ag	S2 tox	HepG2 tox	TGFb inhibitor	GLP-1R agonist	ATXN2 expr inh
CCCCCCCN(C(=O)CCl)c1cccc(C)c1	?	/	-28.4%	?	-13.8%	25.1µM*
Cc1cc(Cl)ccc1C1=CC(=O)C[C@H](c2ccc(F)cc2)C1	11.2µM*	i	-30.4%	?	-2.0%	-8.7%
Clc1cccc(-c2nc3ccc(Cl)cn3c2Cc2ccccc2)c1	?	?	-35.8%	?	?	-1.3%
CC(C)(C)c1cc(NC(=O)Nc2ccc(-c3cn4c(n3)sc3cc(OCCN5CCOCC5)ccc34)cc2)no1	/	/	/	/	/	-5.6%
C=CCn1c(Cc2cccs2)nnc1SCC(=O)c1cccc(Br)c1	5.62µM*	i	-30.1%	-7.0%	5.6%	4.3%
Cc1cccc(C(=O)Nc2ccc(C(=O)/C=C/c3cccnc3)cc2)c1	14.0%	?	-59.8%	1.41µM*	20.0%	?
Cc1ccc2c(c1)c(=O)c1ccccc1n2CCCC(=O)Nc1ccc(C)c(F)c1	?	/	-17.2%	6.31µM*	/	0.0%
Cc1cccc(N2CCN(C(=O)c3ccc(CS(=O)Cc4ccc(Cl)cc4)o3)CC2)c1C (stereo not given)	10µM*	?	-24.0%	?	12.6%	?
C[S+](C)CC(=O)c1ccc2ccccc2c1	/	/	-12.4%	24.1%	/	/
CC1CC(C)CN(c2ccc(C(=O)NCc3ccc4c(c3)OCO4)cc2[N+](=O)[O-])C1 (stereo not given)	11.2µM*	?	5.6%	-4.6%	3.1%	1.7%
Cc1cc(C)cc(C(=O)NCc2nc(-c3cccc(NC(=O)c4ccccn4)c3)oc2C)c1	/	i	/	/	/	/
O=C(CSc1nccc(-c2cccs2)n1)Nc1ccc(F)c(Cl)c1	?	i	-46.4%	12.6µM*	7.5%	/
Cc1ccccc1OCC(O)CNCCOc1ccc(C(N)=O)cc1 (stereo not given)	/	/	/	/	1.2%	/
O=C(C[n+]1ccnc2ccccc21)c1ccc(Br)cc1	/	/	-34.5%	?	/	/
COc1ccc(/C=C/C(=O)C2(O)CCCCC2)cc1	10µM*	i	-4.2%	-27.0%	5.7%	9.9%
O=C(Nc1cnn(Cc2ccc(F)cc2)c1)C(c1ccccc1)c1ccccc1	4.47µM*	i	-5.2%	12.6µM*	-0.1%	-28.8%
COc1ccc([C@H]2C[C@@H](O)[C@H](n3cc(COC(=O)c4ccccc4)nn3)CN2CC2CCCCC2)cc1	11.2µM*	/	-99.5%	?	-0.7%	?
CN(C)CCNc1ncnc2c1sc1nc(-c3ccccc3)c3c(c12)CCCC3	?	/	14.1µM*	?	-10.2%	31.6µM*
CCOc1ccc(C(=O)Nc2ccccc2OCc2cc(=O)n3ccccc3n2)cc1	-7.7%	/	-26.3%	-18.2%	/	/
Cc1[nH]c2ccccc2c1/C=N/NC(=S)NCc1ccccc1	?	?	-52.2%	12.6µM*	9.5%	/
COC(=O)c1nnn(CC(=O)Nc2cc(F)ccc2F)c1C(=O)OC	16.1%	i	-0.5%	-28.0%	/	-9.8%
COCCN(Cc1cccs1)S(=O)(=O)c1cc(-c2cc(C)no2)ccc1C	?	/	-12.8%	0.0%	/	/
S=C(NCc1cccnc1)Nc1cc(Cl)cc(Cl)c1	10µM*	i	-40.4%	?	1.8%	/
COc1cccc(Nc2nc(-c3cccs3)nc3ccccc23)c1	11.2µM*	?	5.1%	?	27.2%	-17.3%
CN1CCCC(CN2c3ccccc3Sc3ccccc32)C1 (stereo not given)	10µM*	i	-67.8%	?	7.2%	?
SMILES	GLP-1R inv ag	S2 tox	HepG2 tox	TGFb inhibitor	GLP-1R agonist	ATXN2 expr inh
Cc1cc(NC(=O)CCS(=O)(=O)c2ccc3c(c2)NC(=O)C(C)S3)ccc1Br (stereo not given)	?	i	-66.3%	11.2µM*	-5.4%	/
Cc1ccc(C(=O)N/N=C/c2ccc(-c3ccccc3[N+](=O)[O-])o2)cn1	-16.3%	i	-22.4%	2.5%	0.3%	15.3%
Cc1ccc(O)c(CNc2cnc3ccccc3c2)c1	?	i	-11.7%	-19.2%	-5.1%	8.0%
COc1ccc(CCNC(=O)CSc2nnnn2-c2cccc(C(C)=O)c2)cc1OC	2.4%	i	-8.8%	-11.4%	/	-2.6%
O=Cc1cn(-c2ccccc2)nc1-c1ccc(F)cc1	23.5%	i	-13.1%	-2.1%	-4.2%	/
CC(=O)Nc1ccccc1C	12.4%	i	-4.0%	-2.7%	1.7%	5.3%
CCN(CC)S(=O)(=O)c1ccc2c(c1)nc(CN(C)C(=O)Nc1ccc(C)c(Cl)c1)n2C	0.8%	/	2.4%	-2.1%	/	/
O=C(NC(=S)Nc1ccccc1N1CCCC1)c1ccco1	-32.2%	?	-30.7%	0.0%	13.6%	-18.4%
CC(C)(C)NC(=O)C(c1ccc(-c2ccccc2)cc1)N(C[C@H]1CC[C@@H]([C@@H]2CC[C@H](CO)O2)O1)C(=O)c1ccc2ccccc2c1 (stereo not given in full)	?	20µM*	-88.7%	?	-4.8%	?
CS(=O)(=O)c1ccc2nnn(OCC(=O)Nc3ccc(Br)cc3Br)c2c1	10µM*	i	-3.1%	7.0%	4.1%	-1.1%
COc1ccc(-n2nc(C#N)c(Cl)cc2=O)cc1	?	/	17.8µM*	15.8µM*	-7.7%	?
CC(C)N1CCc2c(sc(NC(=O)c3ccc(S(=O)(=O)N(C)C4CCCCC4)cc3)c2C(N)=O)C1	?	/	-101.6%	?	/	/
Cc1ccc(N2CCN(C(=O)c3ccccc3Br)CC2)c(C)c1	10µM*	i	-9.9%	3.2%	-20.9%	-3.8%
CC1C/C(=N\NC(=O)c2cccnc2)CC(C)(C)C1 (stereo not given)	5.1%	i	-1.6%	-4.2%	-14.1%	-12.4%
O=C(NCCCn1ccnc1)c1nn2c(C(F)(F)F)cc(-c3ccc(Br)cc3)nc2c1Cl	-5.0%	?	5.62µM*	17.6%	8.1%	?
